# LDHA block: inhibitors of human lactate dehydrogenase A. purified LDHA, NADH/diaphorase-resazurin fluorescence; stronger effect = lower value. activity change, % (values are at about 110 or 230 µM). 0.15% of 480,000 active. AID 1347041; in the data active means activity change below about -30%; inconclusive means mostly about -25% to -30%;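 further: plate controls were DMSO wells for no effect and wells without enzyme for full effect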
#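 Human LDH5 at 2 nM final in Tris HCl pH 7.4 with 0.06 mM NADH and 0.2 mM pyruvate, reacted 5 minutes at room temperature. Remaining NADH coupled via diaphorase/resazurin; resorufin fluorescence read at 0 and 20 minutes, normalized to enzyme-free and DMSO wells.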
# GLP1R cytotox: cytotoxic in the GLP-1 receptor inverse agonist counter-screen. HEK293 cAMP-luciferase reporter cells, luminescence, 24 h. Potency, µM (top dose mostly 38.3 µM), without a hit: at the highest dose activity change, negative = inhibition, most hits filed as inhibitors. 0.13% of 410,000 active;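 further: loss of luciferase light is scored as toxicity; potency means the concentration at half of the fitted maximal effect; on the % scale 0 is the no-effect control and ±100 the full control effect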
#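 MLSMR compounds, 24 hr on cells at 37 deg C/5% CO2; luminescence after luciferase reagent (12 min RT). Inhibition counted as the undesired cytotoxic outcome.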
# GLP1R ag: activates the human GLP-1 receptor; AID 624172; P43220; HEK293 GLP-1R CRE-luciferase, luminescence, 4-6 h; cells express a hypersensitive GLP-1R form; 0.007% of 380,000 active; Potency, µM (titrated, usually from 45.6 µM), without a hit: at the highest dose activation, usual class: activators; further: potency means the concentration at half of the fitted maximal effect; % of control where 0% means no effect
# ClpP mod: qHTS Assay for Activators of ClpP; ATP-dependent Clp protease proteolytic subunit (Bacillus subtilis (strain 168)), P80244; Potency, µM (doses to about 57.5 µM), for inactives: at the highest dose activity change, negative = active; 1.9% of 340,000 active; purified B. subtilis ClpP, FRET peptide cleavage, 20 min; active means well fitted falling curve with a large enough effect; inconclusive means small, poorly fitted or top-dose-only effect; inactive means no such curve, though single readings can be large or run the other way; further: potency means the concentration at half of the fitted maximal effect; the source files actives as falling curves though it sought activators and does not explain the sign; nearly all actives have a fitted effect of over 65% in size
#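 Purified B. subtilis ClpP, 10 microg/mL final in Tris/HCl pH8 with KCl, BSA, glycerol and Tween-20, cleaved an Abz/nitrotyrosine-quenched decapeptide. Fluorescence (ex 320, em 430) was read at 0 and 20 min at room temperature. Delta was normalized to 5.8 microM ADEP and DMSO/no-enzyme controls.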
# GLP-1R inv ag: inverse agonists of human GLP-1 receptor | HEK293 GLP-1R CRE-luciferase, luminescence, 24 h; GLP-1R form is constitutively active | P43220 | 1.6% of 410,000 active | Potency, µM (highest dose often 38.3 µM), inactives show at the highest dose activity change, negative = inhibition, most hits filed as inhibitors; further: potency means the concentration at half of the fitted maximal effect; on the % scale 0 is the no-effect control and ±100 the full control effect; nearly all actives have a fitted effect of over 55% in size
#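 Inverse agonism was detected as reduced cAMP-driven luciferase luminescence after 24 h compound treatment. The cells were HEK293 clones expressing constitutively active human GLP-1R with the reporter. Reporter-only and GPR119 cell lines served as counterscreen controls.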
# p53 reactivator: mutant p53 re-activation in reporter cells | H1299 p53-A138V BP100-luciferase reporter, luminescence, 24 h | Potency, µM (highest dose often 92.2 µM), for the others: at the highest dose activity change, positive = activation, hits mostly activators | 0.063% of 320,000 active; further: potency means the concentration at half of the fitted maximal effect; % of control where 0% means no effect; nearly all actives have a fitted effect of over 45% in size
#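 p53-null H1299 cells stably carrying temperature-sensitive p53-A138V and a BP100-luciferase reporter were pinned with compounds (4-point, 1:5 series) and held 24 hrs at 37 deg C. Luminescence was read 10 min after detection reagent.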
# The depositor's hits bear a star; i = inactive; ? = inconclusive; . = not tested or not shown. Only some compounds are listed: those with a hit (about 2.9% of all), similar ones and a draw of the others. Unless noted, the call rests on the fitted dose curve; in most records, active means well fitted curve in the direction sought with a large enough effect; inconclusive means small, poorly fitted or top-dose-only effect, or another doubt; inactive means no such curve, though single readings can be large; an effect the other way counts as inactive or inconclusive.
SMILES,LDHA block,GLP1R cytotox,GLP1R ag,ClpP mod,GLP-1R inv ag,p53 reactivator
CSc1ccc(CNC(=O)c2ccccc2NC(=O)c2nsc3ccccc23)cc1,7.1,2.4%,.,-13.4%,9.5%,.
CCOC(=O)c1[nH]c2ccccc2c1NC(=O)NC(C)C,-10.3,-18.4%,1.4%,.,8.3%,-1.8%
COc1ccc(N2CCN(C(=O)CCn3nnc4ccccc43)CC2)cc1,2.9,-5.3%,-1.4%,-1.2%,-16.4%,-1.7%
O=C(NCCCN1CCCC1=O)c1cccc(NS(=O)(=O)c2ccccc2)c1,-4.6,-4.2%,0.4%,35.5µM*,4.7%,-4.4%
O=C(NCCCN1CCCC1=O)C1CCC1,3.0,.,.,.,.,.
COc1ccc(C2Nc3ccccc3C(=O)N2c2ccccc2)cc1COc1ccc(NC(C)=O)cc1 (centres undefined),-9.3,.,.,4.3%,.,.
N#Cc1nc(-c2ccc(COc3ccccc3)o2)oc1NCc1ccccc1,-3.3,-1.7%,.,20µM*,?,.
CCOC(=O)COc1c(C(=O)OC)sc2ncccc12,-7.0,-8.7%,6.3%,25.1µM*,1.6%,2.1%
CC(C)(C)[C@@H]1CCC(=O)N(CC[C@H](Sc2ccccc2)c2ccccc2)CC1,4.4,?,1.6%,-1.6%,4.47µM*,3.5%
C[C@H](NC(=O)c1nc[nH]c1C(=O)NCc1ccccc1)c1ccccc1,0.2,-33.1%,-1.2%,0.9%,?,-3.1%
NC(=O)c1ccc(NC(=O)COC(=O)CCCc2c[nH]c3ccccc23)cc1,-5.4,-4.4%,-3.4%,-3.6%,8.2%,4.3%
COc1ccc2[nH]c(=O)c(CNC3CCCCC3)cc2c1,-3.3,-21.3%,6.7%,15.8µM*,-4.2%,-3.8%
Cc1ccc(C(=O)OCC(=O)Nc2c(C)nn(-c3ccccc3)c2C)c(O)c1,1.4,7.4%,5.3%,-1.5%,20.8%,.
COc1ccc(NC(=O)N(Cc2cccs2)Cc2cc3cc4c(cc3[nH]c2=O)OCO4)cc1,.,.,.,.,.,-5.8%
Cc1ccc(CNc2ncnc3c2c(-c2ccccc2)cn3-c2ccccc2)cc1,3.2,1.8%,.,28.2µM*,?,.
Cc1ccc(S(=O)(=O)c2c(N)n(Cc3ccco3)c3nc4ccccc4nc23)cc1,0.2,0.0%,-0.7%,14.1µM*,?,-5.3%
Cc1c(SCCO)c(=O)[nH]c2cc3c(cc12)OCO3,-3.0,1.9%,-3.7%,25.1µM*,19.6%,-2.0%
C[C@@H]1CCC(=O)N(CC[C@H](N=[N+]=[N-])c2ccccc2)CC1,0.8,-4.1%,-5.2%,-2.1%,12.9%,29.1%
COc1ccc(CN2CCN(Cc3ccc(Br)cc3)CC2)c(OC)c1OC,-30.4*,3.2%,-3.3%,-5.1%,?,-0.9%
CN1CCN(CC(=O)N2c3ccccc3C(C)(c3ccccc3)CC2(C)C)CC1 (centres undefined),-0.3,-24.2%,-10.0%,1.1%,10µM*,-11.7%
COc1ccc(Cn2c(CCC(=O)NCc3cccc(Cl)c3)nc3cccnc32)cc1,-2.5,3.3%,.,4.7%,-13.4%,.
CC1(C)C2CCC1(C)C(OC(=O)c1ccccc1C(=O)O)C2 (centres undefined),-9.0,-0.4%,-1.8%,.,?,-0.2%
CCCCOC(=O)c1ccc(NC(=O)CSC2=Nc3ccccc3C3CC=NN23)cc1 (centres undefined),0.2,0.4%,10.5%,-8.0%,2.2%,0.6%
Cc1onc(-c2ccccc2)c1C(=O)NC(C)c1ccccc1 (centres undefined),4.3,5.0%,5.6%,.,-37.0%,.
N#Cc1c(N2CCN(C(=O)c3ccccc3Cl)CC2)nc(-c2ccccc2)c2c1CCCC2,4.3,15.1%,4.9%,4.9%,-2.2%,11.4%
SMILES,LDHA block,GLP1R cytotox,GLP1R ag,ClpP mod,GLP-1R inv ag,p53 reactivator
CC1CCN(c2oc(-c3ccc(COc4ccccc4)o3)nc2C#N)CC1,-1.1,0.7%,.,15.8µM*,?,.
CN=Cc1c(NC)nc2c(C)cccn2c1=O,3.8,0.9%,5.3%,39.8µM*,18.4%,-5.5%
O=C(Nc1cccnc1)c1cccc(S(=O)(=O)N2CCc3ccccc32)c1,2.4,-1.6%,10.0%,.,?,12.5%
CCC(c1nnnn1Cc1ccc(OC)cc1)N(CCCO)Cc1cc2cc3c(cc2[nH]c1=O)OCO3 (centres undefined),2.2,2.2%,9.6%,22.4µM*,-6.7%,-1.8%
CCC1OC2(C)OC(=N)C1(C#N)C(C#N)(C#N)C2c1ccccc1 (centres undefined),0.2,150.7%,-9.7%,22.4µM*,0.2%,-4.5%
COCc1cc(C)[nH]c(=O)c1C#N,-2.6,-13.2%,-4.7%,2.82µM*,-12.9%,?
COc1ccc(-n2cc(-c3ccccc3)c3c(=O)[nH]cnc32)cc1,-6.9,10.6%,5.7%,-8.5%,-26.7%,-9.9%
COCCCNC(=O)c1c(N)n(/N=C/c2cccs2)c2nc3ccccc3nc12,-10.5,109.1%,1.1%,31.6µM*,35.9%,2.4%
C(=NOCCc1ccccc1)c1ccncc1,-6.9,3.1%,10.3%,-3.3%,5.6%,.
Cc1ccc(N2CC(c3nnc(NC(=O)c4ccco4)s3)CC2=O)cc1Cl (centres undefined),-0.2,4.1%,.,-22.9%,7.1%,.
COc1cc(C(=O)Oc2ccc3c(=O)c(-c4ccccc4)coc3c2)cc(OC)c1OC,-31.9*,.,.,.,.,.
Nc1nc(-c2ccco2)nn1S(=O)(=O)c1ccccc1,-1.6,-1.3%,0.2%,.,26.8%,-0.1%
COc1ccc(-n2c(/C=C/c3cc(OC)c(OC)cc3OC)nc3cc4ccccc4cc3c2=O)cc1Cl,-5.8,9.0%,.,-2.8%,2.0%,.
Cc1ccc(Sc2ccc(NC(=O)CCN3C(=O)NC4(CCCC4)C3=O)cc2)c(C)c1,-3.8,-24.5%,8.6%,-1.3%,11.2µM*,-4.8%
CCN(CC)CCCNC(=O)c1cc(-c2ccc(Cl)c(Cl)c2)on1,-6.0,?,-13.9%,-1.0%,5.62µM*,-21.3%
COc1ccc(C(C)(C)C)cc1NC(=O)C1CCCO1 (centres undefined),2.3,23.2%,1.5%,0.8%,?,-10.7%
COc1cccc(OCc2cc(C3Nc4ccccc4C(=O)N3c3ccccc3)ccc2OC)c1 (centres undefined),1.2,.,.,4.0%,.,.
COc1ccc2c(-c3ccccc3)cc(N3CCOCC3)nc2c1,?,17.4%,9.9%,31.6µM*,10µM*,-17.2%
Cc1ccc(S(=O)(=O)N2CCN(C(=O)COC(=O)C3CCC3)CC2)c(C)c1,-3.1,-7.1%,0.3%,25.1µM*,5.9%,0.6%

# Screening data: PubChem BioAssay, National Center for Advancing Translational Sciences (NCATS)
